Shown are actives, neighbours in structure and some others; about 3.1% of the full set was active somewhere.
S16 F2sN tox – Cell viability qHTS assay in S16 Pmp22-F2sN cells | S16 Pmp22-F2sN Schwann cells viability, CellTiter-Glo, 24 h | Potency, µM (highest dose often 57.5 µM), for the others: top-dose activity change, negative = cytotoxicity, most hits filed as cytotoxic | actives 0.48% (n = 43,000) | AID 1508642, 2021; also: nearly all actives have a fitted effect of over 65% in size
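CellTiter-Glo counter-screen, qHTS, 1536-well. Cells: S16(c9) Pmp22-F2sN, 500-1,000/well in DMEM + 10% FBS. Cpd 23 nL pin transfer, 24 h, 37C/5% CO2. Read: luminescence, CCD imager.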
PMP22 txn – Cell-based coincidence reporter assay to measure PMP22 gene transcription in S16 Pmp22-F2sN cells - Primary screen | Potency, µM (top dose mostly 57.5 µM), without a hit: at the highest dose activity change, negative = inhibition, most hits filed as inhibitors | S16 Pmp22-F2sN Schwann cells (luciferase reporters placed in the Pmp22 gene), FLuc/NLuc coincidence luminescence, 24 h | actives 2% (n = 43,000); active = clear falling dose curves in both reporters; inconclusive = both reporters move, but less clearly or upward; inactive = either reporter flat; the % is the NLuc reporter signal
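Transcriptional readout in edited S16(c9) cells: two luciferases reported from the Pmp22 locus, measured in turn after 24 h compound incubation.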
p53null 39C tox – qHTS Screen for Compounds that Selectively Target Cancer Cells with p53 Mutations: Cytotoxicity of p53 Null Cells at the Nonpermissive Temperature | H1299 p53-null (neo) cells, 39C, ATPlite viability, 24 h | Potency, µM (titrated, usually from 46.1 µM), for inactives: at the highest dose activity, negative = cell killing, most hits filed as cytotoxic | actives 0.97% (n = 55,000);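 also: 0% = DMSO only and -100% = full killing by 100 µM tamoxifen; nearly all actives have a fitted effect of over 50% in size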
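H1299 lung cancer cells, p53-null (H1299-neo) or expressing p53 A138V (H1299-p53A138V), were plated overnight at 37C, then exposed to compounds at up to 46 uM for 24 hr at 39C. Viability was read by ATP-based luminescence.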
mTORC1 inh – Acumen qHTS Assay for Inhibitors of the mTORC1 Signaling Pathway in MEF (Tsc2-/-, p53-/-) Cells: Sytravon | Tsc2-/- p53-/- MEF, phospho-rpS6 immunofluorescence/PI, 24 h | actives 0.78% (n = 44,000) | Potency, µM (doses to about 38.3 µM), inactives show at the highest dose activity change, negative = inhibition, actives largely listed as inhibitors | AID 493208, 2011;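 also: plate controls were DMSO for no effect and rapamycin for full effect; nearly all actives have a fitted effect of over 50% in size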
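Compounds act on Tsc2-/-, p53-/- fibroblasts carrying an empty vector for 24 h before fixation and dual staining for phospho-S6 and DNA (propidium iodide). Values are percentages of cells above a rapamycin-defined pS6/PI threshold.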
SKOV3 invasion – Primary qHTS assay for Inhibitors of ovarian cancer metastasis using an organotypic tumor microenvironment (TME) model; SKOV3ip1-GFP adhesion/invasion on 3D omental model, fluorescence; Potency, µM (titrated, usually from 45.8 µM), for the others: top-dose activity change, negative = inhibition, most hits filed as inhibitors; actives 0.1% (n = 46,000); AID 1963576, 2024;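 also: plate controls were DMSO wells for no effect and tomatine positive control wells for full effect; nearly all actives have a fitted effect of over 65% in size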
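qHTS, 4-pt dose (0.36-46 umol/L); SKOV3ip1-GFP, 1,200 cells/well, no FBS; primary omental fibroblast/mesothelial co-culture 48 h pre-grown; 2 h RT + 16 h 37 C; PBS wash, 4% PFA; GFP count 488/509 nm.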
p53null 32C kill – qHTS Screen for Compounds that Selectively Target Cancer Cells with p53 Mutations: Cytotoxicity of p53 Null Cells at the Permissive Temperature; H1299-neo p53 null cells, ATP luminescence, 24 h, 32C; Potency, µM (doses to about 46.1 µM), without a hit: top-dose activity change, negative = cytotoxicity, usual class: cytotoxic; actives 0.62% (n = 55,000); AID 903, 2007;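 also: 0% = DMSO only and -100% = full killing by 100 µM tamoxifen; nearly all actives have a fitted effect of over 55% in size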
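H1299-neo (p53-null) cells, 600/well, were pre-incubated overnight at 37C, then exposed to compounds at up to 46 uM for 24 hr at 32C. Viability was measured as ATP content by luminescence, and AC50 values came from Hill fits.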
* marks the source's active call; other numbers are inactive results; i = inactive; ? = inconclusive; · = no result given. Unless noted, calls follow the shape of the dose curve; as a rule, active = well fitted curve in the direction sought with a large enough effect; inconclusive = small, poorly fitted or top-dose-only effect, or another doubt; inactive = no such curve, though single readings can be large; an effect the other way counts as inactive or inconclusive. Unless noted, % is scaled to controls: 0 for no effect and ±100 for the full control effect; potency is read from the fitted curve at half-maximal effect.

SMILES	S16 F2sN tox	PMP22 txn	p53null 39C tox	mTORC1 inh	SKOV3 invasion	p53null 32C kill
Cc1ccc(-c2nc3nc(C)cc(N4CCN(c5cccc(C)c5)C(C)C4)n3n2)cc1 (centres undefined)	1.7%	6.8%	20µM*	3.2%	91.6%	1.7%
CC(C)c1onc(-c2c(Cl)cccc2Cl)c1COc1ccc(C=Cc2cccc(C(=O)O)c2)c(Cl)c1	·	·	·	·	25.7%	·
COc1ccc(CCN2CCC(CNC(=O)c3cnn(-c4cccc(Cl)c4)c3C3CCN(C(=O)OC(C)(C)C)CC3)CC2)cc1	?	?	20µM*	?	?	4.1%
COc1ccc(CN2CCc3nc(N4CCN(c5ccc(F)cc5)CC4)ncc3C2)c(OC)c1OC	15.8µM*	13.4µM*	18.8%	-1.6%	-12.5%	1.7%
CCOC(=O)c1c(C)oc2ccc(N(C(=O)Oc3ccccc3)S(=O)(=O)c3ccc(CC)cc3)cc12	-1.6%	?	52.8%	-3.8%	-4.6%	38.9%
Cc1nc(-c2cccc(NC(=O)Nc3ccc([N+](=O)[O-])cc3)c2)no1	28.2µM*	?	44.6%	?	i	15.8%
Cc1ccccc1CCNC(=O)c1ccc2c(c1)nc1n2CCOC1	-1.6%	6.9%	3.16µM*	0.1%	3.1%	7.94µM*
O=C(O)c1ccc2nc(-c3cc4cc(F)ccc4oc3=O)[nH]c2c1	5.7%	9.1%	-5.9%	-0.5%	-1.2%	-16.4%
Cc1ccc(F)c(NC(=O)Nc2ccc(-c3cccc4[nH]nc(N)c34)cc2)c1	·	·	·	·	6.5%	·
CC(=O)Nc1ccc(NC(=O)c2nc(S(=O)(=O)Cc3ccc(F)cc3)ncc2Cl)cc1	3.55µM*	1.89µM*	-27.8%	5.21µM*	3.16µM*	-10.9%
O=C(O)C1=CC(O)C(O)[C@H](O)C1 (some centres undefined)	·	·	·	·	-14.5%	·
Cc1ccc(C)c(NC(=O)c2nc(S(=O)(=O)Cc3ccc(F)cc3)ncc2Cl)c1	?	7.61µM*	?	2.07µM*	11.2µM*	-0.6%
COc1cc2nc(SCC(=O)Nc3cccc(C)c3)n3nc(CCn4c(C)nc5ccccc54)nc3c2cc1OC	?	?	-15.1%	-21.0%	3.3%	3.0%
CC=C(C)C(=O)O[C@H]1C(C)=C[C@]23C(=O)[C@@H](C=C(CO)[C@@H](O)[C@]12O)[C@H]1[C@@H](C[C@H]3C)C1(C)C	·	·	·	·	0.3%	·
CN1CC(=O)NC1=NC(=O)Nc1cccc(Cl)c1	·	·	·	·	1.8%	·
O=C(c1ccc(Nc2nc3ccccc3n3nnnc23)cc1)N1CCN(c2ccc(F)cc2)CC1	?	4.01µM*	-19.3%	3.5%	-5.8%	-1.7%
COc1cc(-c2noc(-c3ccc(NCc4cccnc4)c([N+](=O)[O-])c3)n2)cc(OC)c1OC	-7.5%	7.08µM*	-7.8%	0.2%	i	-9.7%
CC(C)S(=O)(=O)c1oc(-c2cccs2)nc1S(=O)(=O)c1ccc(F)cc1	3.16µM*	1.68µM*	-21.9%	0.585µM*	?	?
O=S(=O)(O)CCSSCCS(=O)(=O)O	·	·	·	·	17.1%	·
CCC1=Nc2cc(C(=O)NC3CCCC3)ccc2Sc2ccc(Cl)cc21	?	8.43µM*	29.6%	?	1.9%	20.1%
CCOc1ccccc1NS(=O)(=O)c1ccc2oc(=O)c3ncn(C)c3c2c1	·	·	20µM*	-1.3%	?	-18.4%
CCOc1ccc(CCNC(=O)c2cc3cc4cc(OC)ccc4nc3s2)cc1OCC	-2.8%	?	-4.7%	-29.5%	i	-19.4%
C=C1C(=CC=C2CCCC3(C)[C@@H]([C@H](C)C=CC=CC(O)(CC)CC)CC[C@@H]23)C[C@@H](O)C[C@@H]1O (some centres undefined)	·	·	·	·	3.7%	·
CC(=O)c1cccc(NC(=O)c2cc(-c3ccc4c(c3)OCCO4)on2)c1	3.4%	7.0%	3.16µM*	-15.8%	i	2µM*
Cc1ccc(S(=O)(=O)Nc2cc(Cl)ccc2C(=O)Nc2nc(-c3ccccc3)cs2)cc1	·	·	·	·	3.5%	·
SMILES	S16 F2sN tox	PMP22 txn	p53null 39C tox	mTORC1 inh	SKOV3 invasion	p53null 32C kill
COc1ccc(-c2ccc3c(N4CCOCC4)nc(N4C[C@@H](C)O[C@@H](C)C4)nc3n2)cc1CO	·	·	·	·	-5.2%	·
O=c1[nH]nc(Sc2ncc([N+](=O)[O-])s2)n1-c1ccc2c(c1)OCCO2	·	·	·	·	14.8µM*	·
Cc1ccc(C(=O)COC(=O)CCC(=O)Nc2ccc(Oc3ccccc3)cc2)cc1C	-5.5%	0.1%	-20.5%	2.7%	1.1%	-0.2%
C[C@]12CCC(=O)C=C1[C@@H]1CC1[C@H]1[C@H]3[C@@H]4C[C@H]4[C@@]4(CCC(=O)O4)[C@@]3(C)CC[C@H]12 (some centres undefined)	·	·	·	·	-7.4%	·
O=C(O)C1=CO[C@@H](O[C@@H]2O[C@H](CO)[C@H](O)[C@H](O)[C@H]2O)[C@@H]2C(CO)=CC[C@H]12	·	·	·	·	-3.5%	·
CCc1c(C)sc2c1CCN(Cc1ccccc1F)C2c1ccccc1 (centres undefined)	8.91µM*	3.4µM*	23.3%	8.6%	-6.9%	25.2%
O=C(c1ccc2c(c1)N(Cc1cccc(Cl)c1)C(=O)c1ccccc1S2=O)N1CCN(c2cccc(C(F)(F)F)c2)CC1 (centres undefined)	?	10.8µM*	13.9%	-1.5%	7.9%	11.0%
CC(C)(C)COc1ccc(-n2cc(C(=O)O)cn2)cc1C#N	·	·	·	·	10.8%	·
N#Cc1c(C(F)(F)F)cc(-c2cccs2)nc1SCC(=O)Nc1cccc(Cl)c1	0.8%	-13.0%	-14.8%	-15.4%	-13.6%	-7.1%
CCc1ccc(-n2nc(CO)c(C(=O)NC)n2)cc1	0.2%	-0.8%	20µM*	3.7%	6.8%	?
CCSc1oc(-c2cccs2)nc1S(=O)(=O)c1ccccc1	·	·	-15.6%	·	·	-2.6%
Cc1ccc2[nH]cc(C(c3ccccc3)c3ccc(Cl)s3)c2c1 (centres undefined)	?	-29.7%	25.1µM*	?	-7.5%	20µM*
Cc1cccc(OC(=O)c2cc(-c3ccc4c(c3)OCCO4)on2)c1C	2.6%	-14.3%	31.6µM*	3.4%	i	15.8µM*
Cc1ccc(-n2ncc3c(N4CCCCCC4)ncnc32)cc1	-8.0%	?	10.7%	15.3%	3.0%	3.16µM*
